A selection: hits, their analogues and other compounds. The true share with any hit is near 4.1%.
ssDAF-12 act – S. stercoralis DAF-12 nuclear receptor activators, primary screen, cell-based, luminescence, HEK293, GRIP1 co-expression, lit1-tk-luc. Nuclear hormone receptor DAF-12 (Strongyloides stercoralis). HEK293 ssDAF-12/GRIP1 lit1-tk-luc reporter; % of 3 µM dafachronic acid response. activation, % at 6.8 µM. hit rate 1% among 370,000. AID 652126, 2013;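 active = activation above the mean over all tested compounds plus 3 SD, cut at about 0.9% in these data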;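 note: 0% = DMSO-only wells and 100% = 3 µM delta7-dafachronic acid wells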
hgDAF12 agonist – H. glycines DAF-12 receptor agonists, primary screen, cell-based, luminescence, HEK293, GAL4 fusion, UAS-luciferase; HEK293 GAL4-hgDAF12 UAS-luciferase reporter, agonist luminescence; normalized to butyrate control; activation, % at 6.8 µM; Nuclear hormone receptor DAF-12 (Heterodera glycines), GAL4 fusion; hit rate 1.8% among 370,000;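 active = activation above a cutoff set at the mean of all screened compounds plus 3 SD, cut at about 10% in these data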;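 note: 0% = DMSO wells and 100% = sodium butyrate wells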
hcDAF12 agonist – H. contortus DAF-12 nuclear receptor activators, primary screen, cell-based, luminescence, HEK293, lit1-tk-luc reporter; HEK293 hcDAF-12 lit1-tk-luc reporter; 0% DMSO, 100% Δ7-dafachronic acid; activation, % at 6.8 µM; AID 652067, 2013; hit rate 1.4% among 370,000;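 active = activation above the mean of all tested compounds plus 3 SD, cut at about 5.5% in these data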;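 note: 100% = response to 3 µM Δ7-dafachronic acid high control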
DAX1 inh-1 – DAX1 (NR0B1) inhibitors on StAR promoter, primary screen, cell-based, luminescence, SF-1 (NR5A1), full-length DAX-1; HEK293T StAR-luciferase reporter, SF-1/DAX-1 repression relief; inhibition, % at 6.8 µM; hit rate 1.1% among 370,000;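 active = inhibition above the mean over all tested compounds plus 3 SD, cut at about 3.6% in these data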;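 note: 0% = DAX-1 cells with DMSO and 100% = cells lacking DAX-1 with DMSO; higher inhibition means more luminescence from relief of DAX-1 repression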
DAX1 inh-2 – DAX1 (NR0B1) inhibitors, primary screen, cell-based, HEK293, Gal4-DAX1, luciferase luminescence | Nuclear receptor subfamily 0 group B member 1 (Homo sapiens), P51843 | inhibition, % at 6.75 µM | HEK293 Gal4-DAX1 luciferase reporter | hit rate 0.99% among 340,000;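 active = inhibition above the mean over all tested compounds plus 3 SD, cut at about 4.2% in these data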;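 note: 0% = DAX1-transfected cells with DMSO and 100% = empty-vector control cells with DMSO; inhibition shows as a rise in luminescence from relieved DAX1 repression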
Target sequence (P51843 207-470 limits assumed): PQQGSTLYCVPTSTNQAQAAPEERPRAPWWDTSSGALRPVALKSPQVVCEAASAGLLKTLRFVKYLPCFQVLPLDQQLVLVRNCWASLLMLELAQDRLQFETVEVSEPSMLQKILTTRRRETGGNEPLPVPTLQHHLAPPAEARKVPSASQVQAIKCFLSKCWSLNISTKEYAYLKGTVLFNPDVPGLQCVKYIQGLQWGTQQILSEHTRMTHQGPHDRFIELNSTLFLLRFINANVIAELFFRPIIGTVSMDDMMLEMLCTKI
LXR ag – LXR agonists, Gal4 luciferase reporter, confirmation, counter-screen for hcDAF-12 agonist project, cell-based, luminescence, HEK293, H. contortus campaign | shares compounds with hcDAF12 agonist | HEK293 Gal4-LXR tk-luc reporter, 24 h; normalized: DMSO 0%, positive control 100% | activation, % at 6.8 µM | 3,400 tested, under 10 active;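 active = mean percent activation of the reporter above a cutoff set as the average over tested compounds plus their standard deviation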
Target sequence (P55055 whole entry, looked up, the tested form may be a part): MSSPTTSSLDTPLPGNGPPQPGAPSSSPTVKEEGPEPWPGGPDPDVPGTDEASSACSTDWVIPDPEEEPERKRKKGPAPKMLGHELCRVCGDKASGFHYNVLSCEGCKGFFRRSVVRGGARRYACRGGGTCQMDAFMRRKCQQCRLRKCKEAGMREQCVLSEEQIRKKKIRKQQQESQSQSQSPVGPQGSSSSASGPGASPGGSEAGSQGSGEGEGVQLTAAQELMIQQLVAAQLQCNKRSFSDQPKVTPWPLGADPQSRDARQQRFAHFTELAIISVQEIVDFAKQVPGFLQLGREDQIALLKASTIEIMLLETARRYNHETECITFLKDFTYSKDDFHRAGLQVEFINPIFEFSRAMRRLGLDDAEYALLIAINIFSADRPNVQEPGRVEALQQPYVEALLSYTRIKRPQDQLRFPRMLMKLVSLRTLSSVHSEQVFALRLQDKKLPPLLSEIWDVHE
hcDAF12 ag – H. contortus DAF-12 receptor agonists, confirmation, cell-based, luminescence, HEK293, lit1-tk-luc, triplicate; shares compounds with hcDAF12 agonist; HEK293 hcDAF-12 lit1-tk-luc reporter; % of Δ7-dafachronic acid response; activation, % at 6.8 µM; hit rate 61% among 3,400; AID 743032, 2013;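 active = mean activation across triplicate tests above the threshold derived from the earlier primary screen, cut at about 5.5% in these data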;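 note: 0% = DMSO only wells and 100% = 3 µM Δ7-dafachronic acid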
hgDAF12 ag – H. glycines DAF-12 receptor agonists, confirmation, cell-based, luminescence, HEK293, GAL4-LBD fusion | shares compounds with hgDAF12 agonist | HEK293 GAL4-hgDAF12 luciferase reporter, agonist mode; percent of butyrate response | activation, % at 6.8 µM | hit rate 80% among 3,300 | AID 743050, 2013;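 active = mean activation over triplicate wells above the hit cutoff derived from the earlier primary screen, cut at about 11% in these data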;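 note: 0% = DMSO low control and 100% = 2 mM sodium butyrate high control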
LXR ag 2 – LXR agonists, Gal4 luciferase reporter, confirmation, counter-screen for hgDAF-12 agonist project, cell-based, luminescence, HEK293, H. glycines campaign. shares compounds with hgDAF12 agonist. 24 h. activation, % at 6.8 µM. 3,300 tested, under 10 active. AID 743051, 2013;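 active = mean activation of the triplicate above a set limit carried over from the primary screen, none filed active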
The depositor's hits bear a star; · = no result shown.

SMILES | ssDAF-12 act | hgDAF12 agonist | hcDAF12 agonist | DAX1 inh-1 | DAX1 inh-2 | LXR ag | hcDAF12 ag | hgDAF12 ag | LXR ag 2
COc1ccc2[nH]c3nc(SC(C)C)nnc3c2c1 | 1.5* | 21* | 14* | 3.9* | 1 | 2 | 9.1* | 9 | 1
CCOC(=O)c1c(C)nc2c3ccccc3ccn12 | 2.7* | 19* | 9.7* | 3.7* | 2 | 1 | 12* | 17* | 1
COCCN1Cc2c(sc(C)c2C)N(C(=O)c2ccccc2)C1 | 1.7* | 14* | 9.2* | 2 | 2 | 0 | 3 | 8 | 0
Nc1ccc2nc(N)sc2c1 | -1 | 6 | 0 | 1 | 3 | · | · | · | ·
Cc1c(NC(=O)C2CCCN(S(=O)(=O)c3cccc4ccccc34)C2)c(=O)n(-c2ccccc2)n1C (stereo unspecified) | -1 | -1 | -4 | -1 | · | · | · | · | ·
CCCCc1nc2sc3c(=O)n(N)cnc3c2c2c1CCC2 | -2 | 1 | 0 | 0 | 2 | · | · | · | ·
N/C(=N\OC(=O)c1cccc2ccccc12)c1ccccn1 | 3.5* | 14* | 15* | 2 | 1 | 1 | 14* | 11* | 1
COc1ccccc1NC(=O)c1cc2ccccc2o1 | 1.9* | 14* | 16* | 2 | 3 | 1 | 15* | 22* | 1
Cn1c(O)c(N=NC(=O)c2ccccc2O)c2ccccc21 | 1.6* | 22* | 11* | 3 | 1 | 1 | 13* | 17* | 1
OC(c1ccc(F)cc1)c1nc(-c2cc3ccccc3o2)cs1 (stereo unspecified) | 1.2* | 15* | 6.6* | 3.9* | · | 1 | 4 | 14* | 0
CCOC(=O)c1ccc(NC(=O)c2nn(CC)cc2Br)cc1 | -2 | 2 | -2 | 1 | 2 | · | · | · | ·
Cc1ccccc1C(=O)N[C@H](C(=O)N1CCC[C@H]1C(=O)NCCc1ccccc1Cl)c1ccccc1 | 0 | 2 | -2 | 0 | · | · | · | · | ·
Cc1ccc(NC(=O)COc2cccc(Oc3ccccc3)c2)cc1S(=O)(=O)N1CCOCC1 | -1 | -4 | -2 | -4 | 0 | · | · | · | ·
O=C(Nc1ncc(Cc2ccccc2)s1)c1cccs1 | 1 | 15* | 8.4* | 3 | 1 | 2 | 8.0* | 20* | 1
COc1ccc(-c2cc3cccc(OC)c3oc2=O)cc1 | 0 | 16* | 7.3* | 3 | -1 | 2 | 7.8* | 24* | 1
COCc1c(C(=O)N/N=C(/C)c2ccc(OCc3ccccc3)cc2)nnn1-c1nonc1N | 0 | 14* | 8.5* | 1 | 0 | 0 | 3 | 8 | 0
O=C(Nc1ccc2ccccc2c1)c1cccc(F)c1 | 0 | 14* | 8.9* | 3 | 4 | 1 | 7.3* | 16* | 1
O=C(O)c1ccccc1C(=O)c1ccc(Br)s1 | -1 | 0 | 0 | 0 | 1 | · | · | · | ·
COC(=O)c1sccc1N/N=C/c1cccc(OC)c1O | 1.3* | 19* | 12* | 3 | -2 | 2 | 9.0* | 25* | 1
Cc1cccc(-c2cccc3c4c([nH]c23)[C@@H]2C[C@H](N(C)C(=O)NC3CCCCC3)[C@H]([C@H](C)O)C(=O)N2CC4)c1 | -1 | 3 | -2 | -1 | · | · | · | · | ·
Cc1sc(NC(=O)c2ccc(Br)s2)c(C(N)=O)c1C | 1 | 19* | 8.8* | 3 | 3 | 1 | 12* | 18* | 1
Cc1c(-c2nc(N)nc(Nc3ccccc3F)n2)oc2ccccc12 | 0.9* | 14* | 7.5* | 3.7* | 4 | 2 | 7.3* | 18* | 1
O=C(Nc1ccc2ccccc2c1)c1ccc(Cl)cc1 | 1.7* | 16* | 6.8* | 3.8* | 4 | 2 | 9.4* | 22* | 1
CCOC(=O)c1c(NC(=O)c2cccs2)sc(CC)c1-c1cccs1 | -1 | 2 | -2 | -1 | 0 | · | · | · | ·
Cc1cc(NC(=O)c2ccccc2)sc1C | 0 | 19* | 9.9* | 4 | 0 | 1 | 5 | 17* | 1
SMILES | ssDAF-12 act | hgDAF12 agonist | hcDAF12 agonist | DAX1 inh-1 | DAX1 inh-2 | LXR ag | hcDAF12 ag | hgDAF12 ag | LXR ag 2
O=[N+]([O-])c1ccc2nc(-c3ccc(Cl)cc3)[nH]c2c1 | 1.2* | 22* | 9.9* | 4.1* | 4 | 1 | 5.9* | 20* | 1
O=C(Nc1ccc(F)cc1)OC1CC2CC1[C@H]1CCCCN1[C@H]2Cc1ccccc1 (stereo partly specified) | 0 | 2 | 3 | 0 | · | · | · | · | ·
CN(C)/C=N/c1nc2ccc3c(c2s1)CCCC3 | 0 | 11* | 6.7* | 3 | 3 | 1 | 6.4* | · | ·
Cc1cc(C(N)=O)c2ccccc2n1 | -1 | 0 | -2 | -1 | -1 | · | · | · | ·
COc1ccc(NC(=O)[C@@H](NS(=O)(=O)c2cccc(Cl)c2)C(C)C)cc1S(=O)(=O)N1CCOCC1 | -1 | 2 | 0 | -1 | 0 | · | · | · | ·
COc1cccc(CNc2cnc3ccccc3c2)c1O | 0 | 9 | 3 | 2 | -1 | · | · | · | ·
Cc1ccccc1NC(=S)c1ccc2ccccc2n1 | 1.3* | 13* | 14* | 1 | 1 | 0 | 7.9* | 13* | 0
Cc1ccc(S(=O)(=O)NCc2cccnc2)cc1C(=O)NC1CCCCC1 | 0 | 1 | 0 | 0 | 2 | · | · | · | ·
